Compounds without any hit were thinned out: in the full panel of roughly 79,000, 15% have a hit. A number with no mark means an inactive call. Active and inactive are the calls of the source. Cut-off read from the data, not from the text of the source: active = growth inhibition above about 70%; inactive = the rest.
What was measured:
[1] = NCI Yeast Anticancer Drug Screen. Data for the mec2-1 strain (AID 157); details: S. cerevisiae mec2-1 strain, hits give high values
Outline: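 mec2-1 yeast strain, carrying an alteration in DNA damage repair or cell cycle control, was exposed to compounds; growth inhibition was measured relative to vehicle-treated controls.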

[2] = NCI Yeast Anticancer Drug Screen. Data for the rad14 strain (AID 159);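 note: 0% = growth of vehicle-treated control cultures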; details: S. cerevisiae rad14 strain growth inhibition, hits give high values
Outline: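 Here, inhibition of yeast growth was measured after compound exposure, using a strain with a genetic defect in DNA damage repair and vehicle-treated cultures as the reference.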

[3] = NCI Yeast Anticancer Drug Screen. Data for the sgs1 mgt1 strain (AID 161);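 note: 0% = growth of cultures given vehicle only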; details: S. cerevisiae sgs1 mgt1 strain, hits give high values
Outline: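 Growth of a repair-deficient yeast mutant was monitored after compound treatment and expressed as inhibition relative to vehicle-treated cultures.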

[4] = NCI Yeast Anticancer Drug Screen. Data for the CLN2oe strain (AID 163);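 note: 0% = growth of vehicle-only control cultures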; details: S. cerevisiae CLN2oe strain, hits give high values
Outline: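 Yeast cells carrying a defined cell-cycle control alteration were exposed to test compounds. Growth inhibition was scored against vehicle-treated control cultures.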

[5] = NCI Yeast Anticancer Drug Screen. Data for the cln2 rad14 strain (AID 165);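 note: 0% = growth equal to vehicle treated cultures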; details: S. cerevisiae cln2 rad14 strain, hits give high values
Outline: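 Yeast carrying cln2 and rad14 alterations (cell cycle control and DNA damage repair) were exposed to compounds. Growth inhibition was measured against vehicle-treated controls.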

[6] = NCI Yeast Anticancer Drug Screen. Data for the bub3 strain (AID 167); details: S. cerevisiae bub3 mutant strain, hits give high values
Outline: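 Whole-cell yeast assay. The mutant strain was incubated with compounds, and growth inhibition was determined by comparison with vehicle-treated cells.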

[7] = NCI Yeast Anticancer Drug Screen. Data for the wt2 strain (AID 169);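 note: 0% = growth of vehicle-treated yeast cultures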; details: S. cerevisiae wt2 strain growth inhibition, hits give high values
Outline: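 Yeast cells were exposed to test compounds, and growth inhibition was measured relative to vehicle-treated controls.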

[8] = NCI Yeast Anticancer Drug Screen. Data for the mlh1 strain (AID 171);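 note: 0% = growth of vehicle-treated control cultures of the same strain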; details: S. cerevisiae mlh1 strain growth inhibition, hits give high values
Outline: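 Yeast carrying a defined genetic alteration in DNA damage repair or cell cycle control were exposed to test compounds. Growth inhibition was measured relative to vehicle-treated controls.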

[9] = NCI Yeast Anticancer Drug Screen. Data for the sgs1 strain (AID 173);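 note: 0% = growth of vehicle-only control cultures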; details: S. cerevisiae sgs1 mutant, hits give high values
Outline: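 Yeast mutant strains carrying defined defects in DNA damage repair or cell cycle control were exposed to test compounds. Growth inhibition was scored against vehicle-treated controls.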

[10] = NCI Yeast Anticancer Drug Screen. Data for the mlh1 rad18 strain (AID 175); details: S. cerevisiae mlh1 rad18 strain growth inhibition, hits give high values
Outline: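 Growth inhibition of the yeast strain was measured after compound exposure and expressed relative to vehicle-treated controls. The strain carries defined defects in DNA damage repair.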

[11] = NCI Yeast Anticancer Drug Screen. Data for the rad18 strain (AID 177); details: S. cerevisiae rad18 mutant growth inhibition, hits give high values
Outline: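 Yeast carrying a defined DNA damage repair alteration were exposed to compounds. Growth inhibition was expressed relative to vehicle-treated controls.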

[12] = NCI Yeast Anticancer Drug Screen. Data for the rad52 strain (AID 147);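 note: 0% = growth of vehicle-treated control cultures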; details: S. cerevisiae rad52 mutant growth inhibition, hits give high values
Outline: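 Yeast strain carrying a DNA damage repair alteration was exposed to test compounds. Growth inhibition was measured relative to vehicle-treated controls.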

[13] = NCI Yeast Anticancer Drug Screen. Data for the wt1 strain (AID 149);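 note: 0% = growth of vehicle-treated wt1 cultures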; details: S. cerevisiae wt1 strain (SPY 50644) growth inhibition, hits give high values
Outline: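 Measured: growth of wt1 yeast under compound versus vehicle treatment, reported as inhibition.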

[14] = NCI Yeast Anticancer Drug Screen. Data for the rad50EPP+ strain (AID 151);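 note: 0% = growth of vehicle-treated control cultures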; details: S. cerevisiae rad50 mutant strain, hits give high values
Outline: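 Yeast strain carrying rad50 alteration (rad50EPP+) exposed to compounds; growth inhibition measured relative to vehicle-treated controls.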

[15] = NCI Yeast Anticancer Drug Screen. Data for the mgt1 strain (AID 153); details: S. cerevisiae mgt1 mutant growth inhibition, hits give high values
Outline: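 Yeast mgt1 strain (DNA repair/cell-cycle alteration panel) exposed to compounds; growth inhibition measured relative to vehicle-treated controls.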

[16] = NCI Yeast Anticancer Drug Screen. Data for the rad50 strain (AID 155);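 note: 0% = growth of vehicle-only cultures of the same strain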; details: S. cerevisiae rad50 strain growth inhibition, hits give high values
Outline: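 Growth of the mutant yeast was measured after compound exposure and referenced to vehicle-treated cultures.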

[17] = at 5.0 µM (retest, dose inferred, filed as 0.5)
[18] = at 50.0 µM (retest, dose inferred, filed as 5.0)

In the case of `Cc1ccc(NC(=O)CCC(=O)C(C)C(=O)c2ccccc2)c(C)c1` (stereo unspecified), the growth inhibition [1, 17] is reported as 12%, the growth inhibition ([1]; at 11.0 µM) is reported as 1% and the growth inhibition ([1]; at 33.0 µM) is reported as -2%. The growth inhibition [1, 18] was 39%, the growth inhibition ([1]; at 50.0 µM) was -1.6% and the growth inhibition ([1]; at 100.0 µM) was -3%. It also gave a growth inhibition ([2]; at 1.2 µM) of 0%, a growth inhibition ([2]; at 3.7 µM) of 2% and a growth inhibition ([2]; at 11.0 µM) of 1%. The growth inhibition ([2]; at 33.0 µM) was 2%, the growth inhibition ([2]; at 100.0 µM) was 2% and the growth inhibition [3, 17] was 5%. It also gave a growth inhibition [3, 18] of 9%, a growth inhibition ([3]; at 50.0 µM) of 11.1% and a growth inhibition ([4]; at 1.2 µM) of -1%. It also gave a growth inhibition ([4]; at 3.7 µM) of 1%, a growth inhibition ([4]; at 11.0 µM) of 5% and a growth inhibition ([4]; at 33.0 µM) of 1%. It also gave a growth inhibition ([4]; at 100.0 µM) of 0%, a growth inhibition [5, 17] of -3% and a growth inhibition [5, 18] of 11%. For the same compound, the growth inhibition ([5]; at 50.0 µM) was -12.9%, the growth inhibition ([6]; at 1.2 µM) was -1% and the growth inhibition ([6]; at 3.7 µM) was -2%. It also gave a growth inhibition [6, 17] of -15%, a growth inhibition ([6]; at 11.0 µM) of -2% and a growth inhibition ([6]; at 33.0 µM) of -5%. It also gave a growth inhibition [6, 18] of -10%, a growth inhibition ([6]; at 50.0 µM) of 0.65% and a growth inhibition ([6]; at 100.0 µM) of -5%. For the same compound, the growth inhibition ([7]; at 1.2 µM) was -2%, the growth inhibition ([7]; at 3.7 µM) was -1% and the growth inhibition ([7]; at 11.0 µM) was -1%. For the same compound, the growth inhibition ([7]; at 33.0 µM) was -2%, the growth inhibition ([7]; at 100.0 µM) was -4% and the growth inhibition ([8]; at 1.2 µM) was -2%. The growth inhibition ([8]; at 3.7 µM) was -1%, the growth inhibition ([8]; at 11.0 µM) was -1% and the growth inhibition ([8]; at 33.0 µM) was -1%. The growth inhibition ([8]; at 100.0 µM) was 0%, the growth inhibition ([9]; at 1.2 µM) was 0% and the growth inhibition ([9]; at 3.7 µM) was -1%. For the same compound, the growth inhibition ([9]; at 11.0 µM) was -3%, the growth inhibition ([9]; at 33.0 µM) was -1% and the growth inhibition ([9]; at 100.0 µM) was -1%. For the same compound, the growth inhibition [10, 17] was 6%, the growth inhibition [10, 18] was 3% and the growth inhibition ([10]; at 50.0 µM) was 6.15%. The growth inhibition ([11]; at 1.2 µM) was -1%, the growth inhibition ([11]; at 3.7 µM) was -1% and the growth inhibition ([11]; at 11.0 µM) was -1%. For the same compound, the growth inhibition ([11]; at 33.0 µM) was -3% and the growth inhibition ([11]; at 100.0 µM) was -1%.

For `O=C(C#Cc1ccccc1)/C=C/c1ccccc1`, the growth inhibition ([12]; at 1.2 µM) was 4%, the growth inhibition ([12]; at 3.7 µM) was 3% and the growth inhibition ([12]; at 11.0 µM) was 29%. The growth inhibition ([12]; at 33.0 µM) was 78% (active), the growth inhibition ([12]; at 100.0 µM) was 95% (active) and the growth inhibition ([13]; at 1.2 µM) was -6%. It also gave a growth inhibition ([13]; at 3.7 µM) of -9%, a growth inhibition ([13]; at 11.0 µM) of 10% and a growth inhibition ([13]; at 33.0 µM) of 51%. For the same compound, the growth inhibition ([13]; at 100.0 µM) was 96% (active), the growth inhibition ([14]; at 1.2 µM) was 1% and the growth inhibition ([14]; at 3.7 µM) was 20%. The growth inhibition ([14]; at 11.0 µM) was 53%, the growth inhibition ([14]; at 33.0 µM) was 93% (active) and the growth inhibition ([14]; at 100.0 µM) was 94% (active). It also gave a growth inhibition ([15]; at 1.2 µM) of 0%, a growth inhibition ([15]; at 3.7 µM) of -5% and a growth inhibition ([15]; at 11.0 µM) of 3%. For the same compound, the growth inhibition ([15]; at 33.0 µM) was 28%, the growth inhibition ([15]; at 100.0 µM) was 96% (active) and the growth inhibition ([16]; at 1.2 µM) was -6%. The growth inhibition ([16]; at 3.7 µM) was -8%, the growth inhibition [16, 17] was -136% and the growth inhibition ([16]; at 11.0 µM) was 8%. The growth inhibition ([16]; at 33.0 µM) was 82% (active), the growth inhibition [16, 18] was 72% (active) and the growth inhibition ([16]; at 50.0 µM) was 99% (active). The growth inhibition ([16]; at 100.0 µM) was 94% (active), the growth inhibition ([1]; at 1.2 µM) was 0% and the growth inhibition ([1]; at 3.7 µM) was 2%. It also gave a growth inhibition [1, 17] of -43%, a growth inhibition ([1]; at 11.0 µM) of 4% and a growth inhibition ([1]; at 33.0 µM) of 16%. The growth inhibition [1, 18] was 10%, the growth inhibition ([1]; at 50.0 µM) was 77.3% (active) and the growth inhibition ([1]; at 100.0 µM) was 96% (active). The growth inhibition ([2]; at 1.2 µM) was -1%, the growth inhibition ([2]; at 3.7 µM) was 12% and the growth inhibition ([2]; at 11.0 µM) was 10%. For the same compound, the growth inhibition ([2]; at 33.0 µM) was 82% (active), the growth inhibition ([2]; at 100.0 µM) was 96% (active) and the growth inhibition [3, 17] was -53%. The growth inhibition [3, 18] was 79% (active), the growth inhibition ([3]; at 50.0 µM) was 70.2% (active) and the growth inhibition ([4]; at 1.2 µM) was -7%. It also gave a growth inhibition ([4]; at 3.7 µM) of -7%, a growth inhibition ([4]; at 11.0 µM) of -2% and a growth inhibition ([4]; at 33.0 µM) of 14%. The growth inhibition ([4]; at 100.0 µM) was 93% (active), the growth inhibition [5, 17] was -46% and the growth inhibition [5, 18] was -23%. The growth inhibition ([5]; at 50.0 µM) was 87.7% (active), the growth inhibition ([6]; at 1.2 µM) was -2% and the growth inhibition ([6]; at 3.7 µM) was -1%. For the same compound, the growth inhibition [6, 17] was -65%, the growth inhibition ([6]; at 11.0 µM) was 7% and the growth inhibition ([6]; at 33.0 µM) was 78% (active). The growth inhibition [6, 18] was 53%, the growth inhibition ([6]; at 50.0 µM) was 79.7% (active) and the growth inhibition ([6]; at 100.0 µM) was 96% (active). The growth inhibition ([7]; at 1.2 µM) was -21%, the growth inhibition ([7]; at 3.7 µM) was -5% and the growth inhibition ([7]; at 11.0 µM) was 13%. For the same compound, the growth inhibition ([7]; at 33.0 µM) was 91% (active), the growth inhibition ([7]; at 100.0 µM) was 97% (active) and the growth inhibition ([8]; at 1.2 µM) was -9%. It also gave a growth inhibition ([8]; at 3.7 µM) of -2%, a growth inhibition ([8]; at 11.0 µM) of -3% and a growth inhibition ([8]; at 33.0 µM) of 49%. For the same compound, the growth inhibition ([8]; at 100.0 µM) was 96% (active), the growth inhibition ([9]; at 1.2 µM) was -4% and the growth inhibition ([9]; at 3.7 µM) was 2%. For the same compound, the growth inhibition ([9]; at 11.0 µM) was 24%, the growth inhibition ([9]; at 33.0 µM) was 97% (active) and the growth inhibition ([9]; at 100.0 µM) was 95% (active). For the same compound, the growth inhibition [10, 17] was -140%, the growth inhibition [10, 18] was 72% (active) and the growth inhibition ([10]; at 50.0 µM) was 77% (active). The growth inhibition ([11]; at 1.2 µM) was -5%, the growth inhibition ([11]; at 3.7 µM) was 4% and the growth inhibition ([11]; at 11.0 µM) was 13%. The growth inhibition ([11]; at 33.0 µM) was 81% (active) and the growth inhibition ([11]; at 100.0 µM) was 95% (active).
